Data taken from PubChem BioAssay.

Experiment: polyglutamine-triggered caspase-3 activation inhibitors, cell-based (AID 1583)
Settings: polyglutamine-induced caspase-3 activation, cell assay; stronger effect = higher value; concentration not given here

Question: With `C[C@@H]1CC[C@H]2[C@@H](C)C(=O)O[C@@H]3OC4(C)CC[C@@H]1[C@]32OO4` as the compound, how does the inhibition read?
Answer: Its inhibition is 18.8%.

Question: With `CCC(C)C(=O)O[C@H]1[C@H](O)C2C(CN3CC(C)CCC3[C@@]2(C)O)C2C[C@]34O[C@]5(O)C(OC(=O)C(C)(O)C(C)O)CC[C@@]3(C)C5C(OC(C)=O)[C@@H](OC(C)=O)C4[C@@]21O` (stereo partly drawn) as the compound, how does the inhibition read?
Answer: Its inhibition is 19.1%.

Question: For `CC(=O)C1=C(O)C2C3c4c[nH]c5cccc(c45)CC3C(C)(C)N2C1=O` (stereo not drawn), which inhibition is on record?
Answer: The inhibition was -21.2%.

Question: Which inhibition does the source give for `C/C=C(\C)C(=O)O[C@H]1C[C@@H](OC(C)=O)[C@@]2(C(=O)OC)CO[C@@H]3C2[C@]12CO[C@](O)(C(=O)OC)[C@H]2[C@](C)(C12O[C@@]1(C)[C@H]1C[C@@H]2OC2OC=C[C@@]21O)[C@@H]3O` (stereo partly drawn) here?
Answer: The inhibition was 0.47%.

Question: Which inhibition does the source give for `O=C1CC2OCC=C3CN4CC[C@]56c7ccccc7N1C5[C@H]2[C@H]3CC46` (stereo partly drawn) here?
Answer: The inhibition was -12.5%.

Question: For `COc1ccc2c(c1)[C@]13CCCC[C@H]1[C@H](C2)N(C)CC3`, which inhibition is on record?
Answer: The inhibition was -11.5%.

Question: Which inhibition does the source give for `COc1ccc2c(c1OC)C(=O)O[C@H]2[C@H]1c2cc3c(cc2CCN1C)OCO3` here?
Answer: The inhibition was -1.71%.

Question: For `C=C1C2CC[C@H]3[C@]4(C)C[C@H](OC5OC(CO)C(OS(=O)(=O)O)C(OS(=O)(=O)O)C5OC(=O)CC(C)C)C[C@@H](C(=O)O)[C@H]4CC[C@]3(C2)[C@H]1O` (stereo partly drawn), which inhibition is on record?
Answer: The inhibition was 13.1%.

Experiment: suppressors of polyQ aggregation in yeast, 75Q-TubU reporter (AID 1593)
Settings: Yeast 75Q polyglutamine aggregation reporter

Question: Which score does the source give for `C[C@@H]1CC[C@H]2[C@@H](C)C(=O)O[C@@H]3OC4(C)CC[C@@H]1[C@]32OO4` here?
Answer: The score was 0.49.

Question: For `CCC(C)C(=O)O[C@H]1[C@H](O)C2C(CN3CC(C)CCC3[C@@]2(C)O)C2C[C@]34O[C@]5(O)C(OC(=O)C(C)(O)C(C)O)CC[C@@]3(C)C5C(OC(C)=O)[C@@H](OC(C)=O)C4[C@@]21O` (stereo partly drawn), which score is on record?
Answer: The score was 1.45.

Question: With `CO[C@H]1[C@H](O)[C@H](O[C@H]2CC[C@]3(C)C4CC[C@]5(C)C(C6=CC(=O)OC6)CC[C@]5(O)C4CC[C@@H]3C2)O[C@@H](C)[C@@H]1O` (stereo partly drawn) as the compound, how does the score read?
Answer: Its score is 1.23.

Question: With `CC(=O)C1=C(O)C2C3c4c[nH]c5cccc(c45)CC3C(C)(C)N2C1=O` (stereo not drawn) as the compound, how does the score read?
Answer: Its score is -0.21.

Question: With `C/C=C(\C)C(=O)O[C@H]1C[C@@H](OC(C)=O)[C@@]2(C(=O)OC)CO[C@@H]3C2[C@]12CO[C@](O)(C(=O)OC)[C@H]2[C@](C)(C12O[C@@]1(C)[C@H]1C[C@@H]2OC2OC=C[C@@]21O)[C@@H]3O` (stereo partly drawn) as the compound, how does the score read?
Answer: Its score is 1.31.

Question: For `O=C1CC2OCC=C3CN4CC[C@]56c7ccccc7N1C5[C@H]2[C@H]3CC46` (stereo partly drawn), which score is on record?
Answer: The score was 1.28.

Question: For `COc1ccc2c(c1)[C@]13CCCC[C@H]1[C@H](C2)N(C)CC3`, which score is on record?
Answer: Its score is 1.32.

Question: With `COc1ccc2c(c1OC)C(=O)O[C@H]2[C@H]1c2cc3c(cc2CCN1C)OCO3` as the compound, how does the score read?
Answer: The score was 1.46.

Question: With `C[C@H]1O[C@@H](O[C@H]2[C@@H](O)C[C@H](O[C@H]3[C@@H](O)C[C@H](O[C@H]4CC[C@]5(C)C6CC[C@]7(C)[C@@H](C8=CC(=O)OC8)CC[C@]7(O)C6CC[C@@H]5C4)O[C@@H]3C)O[C@@H]2C)C[C@H](O)[C@@H]1O` (stereo partly drawn) as the compound, how does the score read?
Answer: The score was 1.05.

Question: Which score does the source give for `C=C1C2CC[C@H]3[C@]4(C)C[C@H](OC5OC(CO)C(OS(=O)(=O)O)C(OS(=O)(=O)O)C5OC(=O)CC(C)C)C[C@@H](C(=O)O)[C@H]4CC[C@]3(C2)[C@H]1O` (stereo partly drawn) here?
Answer: The score was 1.67.
